# ssDAF12 agonist – activates DAF-12 receptor from parasite S. stercoralis. HEK293 ssDAF-12/GRIP1 lit1-tk-luc reporter, luminescence; % of 3 µM dafachronic acid response. activation, % at 6.8 µM. actives 1% (n = 370,000);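 active = activation above the mean over all tested compounds plus 3 SD, cut at about 0.9% in these data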;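 also: 0% = DMSO-only wells and 100% = 3 µM delta7-dafachronic acid wells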
# hgDAF12 agonist – activates the H. glycines DAF-12 receptor ligand-binding domain; HEK293 GAL4-hgDAF12 UAS-luciferase reporter, agonist luminescence; normalized to butyrate control; activation, % at 6.8 µM; actives 1.8% (n = 370,000);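 active = activation above a cutoff set at the mean of all screened compounds plus 3 SD, cut at about 10% in these data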;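 also: 0% = DMSO wells and 100% = sodium butyrate wells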
# DAX1 inh-1 – DAX1 (NR0B1) inhibition, primary screen. HEK293T StAR-luciferase reporter, SF-1/DAX-1 repression relief. inhibition, % at 6.8 µM. actives 1.1% (n = 370,000);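 active = inhibition above the mean over all tested compounds plus 3 SD, cut at about 3.6% in these data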;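 also: 0% = DAX-1 cells with DMSO and 100% = cells lacking DAX-1 with DMSO; higher inhibition means more luminescence from relief of DAX-1 repression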
# hcDAF-12 act – H. contortus DAF-12 activation, primary screen | HEK293 hcDAF-12 lit1-tk-luc reporter, luminescence; 0% DMSO, 100% Δ7-dafachronic acid | activation, % at 6.8 µM | actives 1.4% (n = 370,000) | AID 652067;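 active = activation above the mean of all tested compounds plus 3 SD, cut at about 5.5% in these data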;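 also: 100% = response to 3 µM Δ7-dafachronic acid high control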
# AHR activator – human AHR activation. activation, % at 5 µM. AID 2796. AHR-responsive luciferase reporter cells, luminescence. actives 2.5% (n = 320,000). P35869; in the data active = activation above about 47%;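 also: 0% = vehicle wells and 100% = reference agonist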
# Target sequence (P35869 whole entry, looked up): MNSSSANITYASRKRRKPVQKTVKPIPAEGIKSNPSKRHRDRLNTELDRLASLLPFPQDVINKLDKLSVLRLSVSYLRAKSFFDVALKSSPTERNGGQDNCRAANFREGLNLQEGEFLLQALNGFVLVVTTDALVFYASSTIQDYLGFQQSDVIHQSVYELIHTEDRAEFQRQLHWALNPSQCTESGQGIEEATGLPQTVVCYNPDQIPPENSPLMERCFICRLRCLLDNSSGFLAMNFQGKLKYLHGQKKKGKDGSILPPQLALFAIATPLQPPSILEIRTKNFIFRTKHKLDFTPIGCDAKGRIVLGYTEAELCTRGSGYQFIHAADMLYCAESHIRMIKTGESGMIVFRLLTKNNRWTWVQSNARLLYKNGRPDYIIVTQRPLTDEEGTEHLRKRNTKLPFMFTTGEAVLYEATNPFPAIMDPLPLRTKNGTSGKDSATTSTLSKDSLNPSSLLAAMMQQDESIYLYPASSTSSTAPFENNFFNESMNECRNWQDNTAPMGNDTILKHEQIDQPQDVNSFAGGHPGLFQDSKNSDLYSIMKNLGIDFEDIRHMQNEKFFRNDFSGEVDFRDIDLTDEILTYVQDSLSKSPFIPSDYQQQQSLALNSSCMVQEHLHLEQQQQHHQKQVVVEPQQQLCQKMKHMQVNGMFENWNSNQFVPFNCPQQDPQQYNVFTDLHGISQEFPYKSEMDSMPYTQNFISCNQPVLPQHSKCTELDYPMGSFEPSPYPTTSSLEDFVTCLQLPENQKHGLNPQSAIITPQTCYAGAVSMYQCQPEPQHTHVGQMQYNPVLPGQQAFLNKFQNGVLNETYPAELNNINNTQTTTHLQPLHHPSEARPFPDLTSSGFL
# DAX1 inh-2 – inhibitors of human orphan nuclear receptor DAX1 (NR0B1); P51843; HEK293 Gal4-DAX1 luciferase reporter, luminescence; inhibition, % at 6.75 µM; actives 0.99% (n = 340,000);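 active = inhibition above the mean over all tested compounds plus 3 SD, cut at about 4.2% in these data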;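 also: 0% = DAX1-transfected cells with DMSO and 100% = empty-vector control cells with DMSO; inhibition shows as a rise in luminescence from relieved DAX1 repression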
# LXRb hcDAF ctr – activates human LXR-beta, counter-screen for hcDAF-12 agonists. shares compounds with hcDAF-12 act. HEK293 Gal4-LXR tk-luc reporter, luminescence, 24 h; normalized: DMSO 0%, positive control 100%. activation, % at 6.8 µM. 3,400 tested, under 10 active. AID 743027;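 active = mean percent activation of the reporter above a cutoff set as the average over tested compounds plus their standard deviation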
# hcDAF12 conf – hcDAF-12 agonism, confirmation assay; AID 743032; shares compounds with hcDAF-12 act; HEK293 hcDAF-12 lit1-tk-luc reporter, luminescence; % of Δ7-dafachronic acid response; actives 61% (n = 3,400); activation, % at 6.8 µM;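 active = mean activation across triplicate tests above the threshold derived from the earlier primary screen, cut at about 5.5% in these data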;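 also: 0% = DMSO only wells and 100% = 3 µM Δ7-dafachronic acid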
# Starred values were filed as active, the others as inactive; / = no result given. Shown are actives, neighbours in structure and some others; about 5.7% of the full set was active somewhere.
SMILES,ssDAF12 agonist,hgDAF12 agonist,DAX1 inh-1,hcDAF-12 act,AHR activator,DAX1 inh-2,LXRb hcDAF ctr,hcDAF12 conf
Cc1cc(C)c(NC(=O)C(C)(C)C)c(Cl)c1,-0.5,-0.7,0.2,-0.1,0.1,-1.2,/,/
CC(=O)N[C@@H](Cc1ccc(O)cc1)CN1C(N)=NC[C@@H]1CC(C)C,0.2,0.5,0.9,6.8*,-0.6,-0.4,-0.2,0.2
CCOC(=O)N/C(N)=N/c1nc2ccccc2s1,0.2,10.6*,4.2*,7.0*,1.6,0.4,1.3,5.2
CC(C)C(=O)N1CCCCCCN1C(=O)C(C)C,-0.4,-1.3,-0.9,7.8*,/,4.4*,-0.2,-1.0
c1ccc2[nH]c(-c3ccc4c(c3)OCO4)nc2c1,0.4,12.4*,2.5,9.9*,1.4,/,1.4,4.8
CN(C)c1ccc(C2Nc3cccc4cccc(c34)N2)cc1,1.6*,3.8,0.6,8.4*,23.5,-0.8,0.3,8.3*
O=C(O)c1ccccc1OCc1nc2ccccc2s1,1.2*,9.9,2.0,9.2*,26.0,3.4,0.7,7.2*
Cc1ccc2nc(-c3ccc(SCC(=O)N4CCc5ccccc54)nc3)[nH]c2c1,-0.4,4.6,1.0,7.1*,58.7*,0.9,0.6,6.4*
Cc1ccc(-c2nnc(Nc3ccc(C(=O)N(C)C)cc3)c3ccccc23)cc1S(=O)(=O)NCC1CCCO1 (configuration not stated),-1.5,-2.6,-1.2,-2.5,6.4,-1.4,/,/
NC(=O)c1ccc(N=Cc2c(O)ccc3ccccc23)cc1,-1.2,-3.4,-0.3,-1.1,10.0,0.3,/,/
COc1ccc(CCNC(=O)COC(=O)C23CC4CC(CC(C4)C2)C3)cc1,-0.2,5.0,-1.9,6.8*,-4.0,-2.0,-0.3,0.6
O=C(/C=C/c1ccc(Br)cc1)Nc1ccc(S(=O)(=O)Nc2ncccn2)cc1,-1.1,0.3,0.9,-0.4,0.7,-1.2,/,/
NC(=O)c1ccc(CSc2nc3ccccc3s2)cc1,0.6,7.9,1.1,8.1*,19.4,0.4,0.3,4.0
COc1cccc(/C=N\NS(=O)(=O)c2ccccc2)c1OC,-0.9,-1.2,0.0,0.8,-1.5,1.0,/,/
C=CCS/C(N)=N\N=C\c1c(O)ccc2ccccc12,1.9*,17.0*,3.4,14.1*,56.2*,4.2,1.1,11.2*
Cn1c(O)c(N=Nc2nc(-c3ccccc3)cs2)c2ccccc21,-0.3,1.5,0.2,11.8*,54.1*,1.4,0.0,7.4*
CC1CCCCN1C(=O)Cn1nnc(-c2cccnc2)n1 (configuration not stated),-1.4,-0.8,-0.1,0.1,1.7,-0.7,/,/
CCc1cccc(NC(=S)Nc2cccc3ccccc23)c1,0.5,2.2,-1.3,7.4*,78.1*,0.7,0.1,5.9*
CC(OC(=O)c1cc2sccc2n1C)C(=O)NC(C)(C)C (configuration not stated),-1.7,-2.6,-0.8,-0.1,1.1,-1.1,/,/
COc1ccc(/C=C/c2ccc3cccc(O)c3n2)c(OC)c1OC,-1.0,-5.4,-0.9,-2.0,-1.3,-4.4,/,/
CCOC(=O)N1CCN(C(=O)c2csc3c2CCCCC3)CC1,-2.0,-4.0,-0.5,-1.9,-0.8,-0.1,/,/
Cc1ccc(-c2nc(NCCN3CCOCC3)c3ccccc3n2)cc1,-0.2,10.9*,2.4,6.8*,65.5*,1.5,-0.3,6.4*
CCN(C(=O)CC(C)C)c1nnc(Cn2nnc3ccccc32)s1,-1.8,-5.5,-1.9,-2.9,2.0,-2.1,/,/
CCOc1ccc(C(=O)N2CCCC2)cc1,-0.9,1.5,-0.2,0.5,0.8,-0.8,/,/
O=C(/C=C/c1cccc2ccccc12)c1ccncc1,-1.7,-6.2,-2.6,-3.8,7.9,-2.6,/,/
SMILES,ssDAF12 agonist,hgDAF12 agonist,DAX1 inh-1,hcDAF-12 act,AHR activator,DAX1 inh-2,LXRb hcDAF ctr,hcDAF12 conf
CC1CN(C(=O)c2ccccc2)CCC1=NO (configuration not stated),-1.1,1.5,0.2,-0.3,/,/,/,/
CN1CCN(C(=O)c2cc3sc4ccccc4c3s2)CC1,0.1,13.1*,4.5*,7.3*,0.3,/,1.4,5.4
C=CCn1c(SCC(=O)Nc2ccc(-c3nc4ccc(C)cc4s3)cc2)nnc1-c1ccncc1,-0.6,12.8*,1.9,7.0*,10.9,-0.1,0.3,2.1
Cc1ccc(C(=O)Cc2nc3ccccc3[nH]2)cc1,-0.1,6.2,0.9,1.9,3.0,0.4,/,/
CCOc1ccc(C(=O)Nc2cccc([N+](=O)[O-])c2)cc1Br,-1.7,1.2,0.3,-1.6,-7.5,0.0,/,/
COc1ccc(CN2CC34C=CC(O3)C(C(=O)O)C4C2=O)cc1 (configuration not stated),-0.8,-3.6,-0.5,-0.2,4.8,2.5,/,/
CC(=O)c1ccc2c3c(cccc13)C(=O)N(CCc1ccccc1)C2=O,3.0*,8.4,1.0,8.4*,72.0*,0.0,0.6,9.7*
CCOc1cc(C(=O)Nc2ccc(S(=O)(=O)Nc3nnc(CC)s3)cc2)cc(OCC)c1OCC,-1.4,-0.4,-0.4,-0.7,0.8,-0.9,/,/
COc1cccc(Nc2nnc(SCc3nc4ccccc4s3)s2)c1,0.5,8.4,0.3,7.0*,66.6*,0.1,0.7,10.5*
CSc1nnc2sc3cc(C)ccc3n12,0.1,7.2,-0.6,9.6*,/,1.3,-0.1,4.7
Cc1ccc(S(=O)(=O)c2c(N)n(CCC(C)C)c3nc4ccccc4nc23)cc1,-1.3,-5.2,-1.3,-0.8,1.7,0.9,/,/
CCCCn1c(N)c(N(CC)C(=O)c2cc(Br)ccc2Cl)c(=O)[nH]c1=O,-1.3,0.4,0.2,-1.7,2.0,2.5,/,/
CN1/C(=C\C(=O)c2cccc([N+](=O)[O-])c2)Sc2ccccc21,-0.1,13.1*,1.0,7.7*,13.9,0.5,1.1,5.9*
N#CC1(c2ccc(NC(=O)c3ccccc3F)cc2)CCCC1,0.4,23.2*,3.2,6.9*,8.5,-0.5,2.1,6.6*
O=c1nc(C(F)(F)F)nc2ccccn12,-0.1,2.8,0.7,0.6,-2.1,-0.6,/,/
Cc1ccc(-c2nc3c4ccccc4ccn3c2CC2CCCCC2)cc1,2.5*,11.0*,1.6,7.5*,/,/,0.1,6.2*
CCCCOc1ccc(NC(=O)Nc2nnc(C)s2)cc1,1.1*,0.4,0.5,8.5*,24.3,1.6,-0.4,4.2
COCCN(Cc1nc2ccccc2c(=O)[nH]1)C(=O)COc1c(C)cc(Cl)cc1C,-1.4,3.1,1.3,-1.9,1.6,1.3,/,/
